Screens deposited in PubChem BioAssay by National Center for Advancing Translational Sciences (NCATS).
Most compounds without a hit are left out; they make up all but 7.9% or so of the library.
FMDV antiviral = High Throughput Screening for Foot and Mouth Disease Virus Antivirals; AID 1159524, 2015; FMDV antiviral cell-based qHTS; Potency, µM (top dose mostly 57.9 µM), most hits filed as inhibitors; actives 1.2% (n = 410,000); calls by dose curve; tested in HEK293T cells; also: read-out not given here; nearly all actives have a fitted effect of over 45% in size
HCV inh = qHTS Assay for Inhibitors of Hepatitis C Virus (HCV). Potency, µM (series often up to 41.8 µM), most hits filed as inhibitors. Huh7.5.1 HCVcc-Cre infection, luciferase reporter, 44 h. AID 651820, 2012. actives 3.4% (n = 340,000); active = well fitted inhibition curve with a large enough effect; inconclusive = small, poorly fitted or top-dose-only effect, or another doubt; inactive = no such curve, though single readings can be large or run the other way
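HCVcc-Cre virus at an moi near 0.5 was added right after compound to cells cultured 4 h from seeding (1,000 cells/well). Luciferase activity was determined 44 h later, 15 min after substrate addition at RT.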
HCMV inh = qHTS Assay for inhibitors of the human cytomegalovirus (HCMV); HFF cells, HCMV-luciferase reporter, 72 h; stronger effect = lower value; activity change, negative = inhibition, % at 57.5 µM; actives 4.5% (n = 410,000); in the data active = activity change below about -60%; inconclusive = no clear call, values can overlap the other calls; inactive = above about -39%
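Luciferase read-out from HCMV-luciferase-infected HFFs (MOI 1 PFU/cell) 72 h post infection at 37C; compounds added after 16 h cell attachment; activity normalized between buffer-only basal and Salinomycin (10uM) inhibitor controls.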
Marburg entry inh = qHTS for inhibitors of binding or entry into cells for Marburg Virus; Potency, µM (top dose mostly 37.8 µM), hits mostly inhibitors; actives 1.8% (n = 300,000); Marburg virus pseudotyped entry inhibition, cell reporter; calls by dose curve; tested in HEK293 cells
Lassa entry inh = qHTS for Inhibitors of binding or entry into cells for Lassa Virus. Lassa virus pseudotype entry inhibition, cell reporter. actives 1.2% (n = 300,000). Potency, µM (top dose mostly 37.9 µM), most hits filed as inhibitors; calls by dose curve; tested in HEK293 cells; also: nearly all actives have a fitted effect of over 50% in size
Hits are given with their value; 0 = inactive; ? = inconclusive; - = not tested or not shown; ! = not active in a repeat.

SMILES	FMDV antiviral	HCV inh	HCMV inh	Marburg entry inh	Lassa entry inh
CCOC(=O)C1=C(C)C(c2cccc(Oc3ccccc3)c2)NC(=S)N1 (stereo not given)	28.2µM	?	?	?	8.91µM
Cc1nnc(NC(=O)CSc2ccc([N+](=O)[O-])cn2)s1	0	0	0	0	0
CCOCCCNC(=S)N1CCN(c2nc(-c3ccc(F)cc3)cs2)CC1	?	11.2µM	-84.8	-	-
COCc1cc(C2SCC(=O)Nc3c2c(=O)[nH]n3C(C)C)ccc1OC (stereo not given)	0	5.62µM	0	0	0
COc1ccccc1NC(=O)Nc1cnccn1	0	0	0	0	?
O=C(Nc1ccc(Cl)c(Cl)c1)c1ccc(Cn2cc(Cl)cn2)cc1	0	?	0	0	-
C[C@@H]1CN([C@@H](C)CO)C(=O)c2cc(NC(=O)c3ccccc3)ccc2O[C@@H](C)CCCCO[C@@H]1CN(C)Cc1ccc(C(F)(F)F)cc1	?	-	0	-	-
Cc1csc(SCC(=O)c2c(N)n(CC(C)C)c(=O)n(C)c2=O)n1	?	15.8µM	-74.6	0	0
CC1CN(S(=O)(=O)c2cccc(C(=O)OCc3cc(=O)oc4cc(O)ccc34)c2)CC(C)O1 (stereo not given)	22.4µM	10µM!	0	?	?
Cc1ccccc1-n1c(SCc2ccc(Cl)cc2)nc2[nH]ncc2c1=O	?	-	0	-	0
COCCNCC(O)CON=C1c2ccccc2-c2ccccc21 (stereo not given)	0	0	0	?	?
CC(C)(C)NCC(O)COc1ccccc1C(=O)CCc1ccccc1 (stereo not given)	-	0	?	10.3µM	0
COc1ccc(NC(=S)NC(NC(=O)c2cccc(C)c2)C(Cl)(Cl)Cl)c([N+](=O)[O-])c1 (stereo not given)	0	?	0	?	?
CN(C)C(=S)Nc1nc2ccccc2s1	0	14.1µM	0	-	-
O=C1C(c2ccccc2)=[N+]([O-])c2ccccc21	?	10µM	0	-	-
COc1ccccc1Nc1nc(-c2ccc3c(c2)NC(=O)CO3)cs1	?	10µM	-63.7	-	-
O=S(=O)(NCCCc1ccccc1)c1cccc2nsnc12	0	0	0	0	0
COc1ccc(-c2nc3ccccc3c(=O)n2-c2cccnc2)cc1	0	0	-77	0	0
NCCNS(=O)(=O)c1cccc2c(Cl)cccc12	0	-	-	11µM	0
CC(C)CCNCC(O)CON=C1c2ccccc2-c2ccccc21 (stereo not given)	0	8.91µM	-72.1	-	-
CCCCN1CC(=O)N2[C@H]3c4cc(Cl)ccc4OC[C@@H]3[C@H](C(=O)OCC)[C@]2(C)C1=O	0	0	0	-	-
Cc1ccc2nc(CN3CCN(C(=O)Nc4ccc(F)cc4)CC3)oc2c1	0	-	0	-	0
CN(C)S(=O)(=O)c1cccc(N=C2SCCN2Cc2ccccc2)c1	?	10µM	0	?	?
O=C(N/N=C\c1c(O)ccc2ccccc12)c1cncc(Br)c1	0	?	-100	?	?
COc1cccc([C@H]2/C(=C(\O)c3ccc4c(c3)OCCO4)C(=O)C(=O)N2CCN(C)C)c1	-	-	-	0	-
SMILES	FMDV antiviral	HCV inh	HCMV inh	Marburg entry inh	Lassa entry inh
Clc1ccc2c(N/N=C/c3cccnc3)ccnc2c1	0	0	?	?	?
CC1(C)CC(=O)C(C=NCCN2CCN(CC(=O)Nc3ccc(Cl)cc3)CC2)=C(O)C1	0	12.6µM	0	0	0
COc1ccc(-c2cc(C(F)(F)F)nc(SCC(=O)N3CCCCC3)n2)cc1	0	-	?	0	0
COc1cc2nc(CN3CCN(S(=O)(=O)c4cc(C)ccc4C)CC3)[nH]c(=O)c2cc1OC	0	0	0	0	?
Cc1ccccc1NCc1ccc(O)c2ncccc12	?	?	-97.5	?	?
COc1ccc(Cc2nc3ccc(C(=O)NCCCN4CCN(C)CC4)cc3o2)cc1	?	-	0	-	?
Cc1nnc2n(-c3ccccc3)c(=O)c3c4c(sc3n12)COC(C(C)C)C4 (stereo not given)	0	0	0	0	0
CC1(C)CC(=O)C2=C(C1)Oc1nc3ccccc3cc1C2C(C#N)C#N (stereo not given)	8.91µM	?	0	?	15.8µM
CN(C)C(=O)/C=C\c1cn(-c2ccccc2)nc1-c1ccc2c(c1)OCCO2	0	0	-84.9	?	?
COc1ccc(OC)c(CCNC(=O)Cc2ccc(NC(=O)C3=C(C)OCCS3)cc2)c1	0	-	0	-	-
Cn1cccc1/C=N\NC(=O)c1cncc(Br)c1	0	0	?	?	0
C=CCc1ccccc1OCC(=O)NNC(=S)NCc1ccccc1	0	0	0	?	0
CCCOC(=O)c1ccc(NC(=O)CSC2=Nc3ccccc3C3CC=NN23)cc1 (stereo not given)	0	0	0	0	0
